# High-throughput results as filed in PubChem BioAssay.
# Only some compounds are listed: those with a hit (about 7.7% of all), similar ones and a draw of the others.
# PD-1 reversal – reversal of PD-1 mediated T-cell inhibition | activation, % (test concentration not listed) | primary human CD4 T cells, PD-L1 beads, CellTiter-Glo 96 h | 29,000 tested, under 10 active | AID 2316; call rule not given here;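 also: 0% = median vehicle wells and 100% = positive control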
# Hedgehog inh – blocks Sonic Hedgehog signaling; Shh-LIGHT2 Gli-luciferase reporter, 30 h; inhibition, % (test concentration not listed); hit rate 2.1% among 22,000; AID 2313;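 active = mean inhibition across valid replicates above about 65%, limit read from the data; inconclusive = mean under the limit, yet half or more replicates past it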;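 also: pathway switched on by Shh-conditioned medium diluted 1 in 25 in low serum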
# NOMO-1 viab – STK33 inhibitor candidate reducing NOMO-1 cell viability. NOMO-1 AML viability, CellTiter-Glo luminescence, 72 h. inhibition, % (test concentration not listed). hit rate 7.5% among 37,000. AID 2330; in the data active = inhibition above about 80%; inconclusive = no clear call, values can overlap the other calls
# Starred values were filed as active, the others as inactive; ? = inconclusive; . = no result shown.
SMILES,PD-1 reversal,Hedgehog inh,NOMO-1 viab
CCC(=O)Nc1ccc2nc(SCc3ccccc3C#N)sc2c1,-1,.,-15
Cc1noc(C)c1S(=O)(=O)N(C)C[C@H]1Oc2ccc(NC(=O)Nc3ccccc3)cc2CC(=O)N([C@@H](C)CO)C[C@@H]1C,-1,-9,29
CC(C)NC(=O)Nc1ccc2c(c1)CC(=O)N([C@H](C)CO)C[C@@H](C)[C@@H](CN(C)Cc1ccc(Cl)c(Cl)c1)O2,-1,9,43
C=C1C2CC[C@@]3(C)[C@H](c4ccoc4)OC(=O)C[C@]13O[C@H]1CC(=O)C(C)(C)C(CC(=O)OC)[C@@]21C (some centres not stated),.,12,14
Nc1ccc(S(=O)(=O)C(F)(F)F)cc1,0,-3,-9
CC(Sc1nc(N)cc(=O)[nH]1)C(=O)Nc1ccc(Cl)cc1 (configuration not stated),.,.,6
Cc1ccccc1-c1nc2cc(NC(=O)COc3ccc(Cl)cc3)ccc2o1,.,.,19
C[C@@H]1CN([C@H](C)CO)C(=O)c2cccc(NC(=O)c3nc4ccccc4s3)c2O[C@H]1CN(C)Cc1ccc(C(=O)Nc2ccccc2N)cc1,-1,.,120*
CNC(=S)Nc1cc(Cl)cc(Cl)c1,0,15,16
CC(Oc1ccccc1-c1ccccc1)c1n[nH]c(=S)n1-c1ccccc1 (configuration not stated),0,69*,11
Cc1cc(C)cc(NC(=O)CN(c2cc([N+](=O)[O-])ccc2C)S(C)(=O)=O)c1,0,.,24
COc1ccc(NC(=O)c2cccc(C)c2)c(OC)c1,1,-47,14
COc1ccccc1-n1c(CSc2nc3cc(C(=O)N4CCCC4)ccc3s2)nc2ccccc2c1=O,0,.,49
COc1ccc(NC(=O)Nc2ccc3c(c2)CC(=O)N([C@H](C)CO)C[C@@H](C)[C@@H](CN(C)Cc2ccc(C(F)(F)F)cc2)O3)cc1,.,?,90*
Cc1cccc(C2Sc3ccccc3N=C3c4ccccc4C(=O)C32)c1 (configuration not stated),0,-14,104*
CCOc1ccc(N2C(=O)CC(SCc3nc4ccccc4[nH]3)C2=O)cc1 (configuration not stated),.,.,-9
CCOCCCNc1nc2c([nH]1)c(=O)n(C)c(=O)n2C,0,.,8
CC1CC[C@]2(C(=O)OC3OC(COC4OC(CO)C(O)C(O)C4O)C(O)C(O)C3O)CC[C@]3(C(=O)O)C(=CCC4[C@@]5(C)CC[C@H](OC6OC(C)C(O)C(O)C6O)C(C)(C)C5CC[C@]43C)C2C1C (some centres not stated),-1,32,7
C[C@H]1CN([C@@H](C)CO)C(=O)c2cc(NC(=O)Nc3ccc(C(F)(F)F)cc3)ccc2O[C@H]1CN(C)Cc1ccc(Cl)c(Cl)c1,0,41,107*
Cc1cc(C)nc(NS(=O)(=O)c2ccc(Nc3nc(-c4ccc(O)cc4)cs3)cc2)n1,-1,.,51
CCn1c(SCC(=O)Nc2cccc3ccccc23)nnc1-c1ccco1,.,.,26
C[C@H](CO)N1C[C@H](C)[C@@H](CN(C)S(=O)(=O)c2ccccc2)Oc2c(NC(=O)c3nc4ccccc4s3)cccc2C1=O,0,-16,30
COc1ccc(NC(=O)CN(C)S(=O)(=O)c2ccc(C)cc2)cc1OC,1,.,2
C[C@@H]1CN([C@@H](C)CO)C(=O)c2cccc(NC(=O)Nc3ccc4c(c3)OCO4)c2O[C@H]1CN(C)Cc1ccc2c(c1)OCO2,-10,-45,93*
Oc1c(C(Nc2cccnc2)c2ccc(Cl)cc2)ccc2cccnc12 (configuration not stated),-14,.,120*
SMILES,PD-1 reversal,Hedgehog inh,NOMO-1 viab
Cc1ccc([N+](=O)[O-])cc1N(CC(=O)O)S(C)(=O)=O,1,.,2
Cn1c(SCCC(=O)O)nnc1-c1ccncc1,1,.,6
Cc1ccc(OCC(=O)Nc2ccccc2N2CCN(S(C)(=O)=O)CC2)cc1,-3,.,4
C[C@@H]1CN([C@@H](C)CO)C(=O)c2cc(NC(=O)Nc3ccc4c(c3)OCO4)ccc2O[C@H]1CN(C)Cc1ccc(C(F)(F)F)cc1,0,.,93*
COc1ccc(C2C(C#N)=C(N)Oc3n[nH]c(-c4ccccc4)c32)cc1CSc1ccccn1 (configuration not stated),.,.,17
COc1ccc(CN(C)C[C@@H]2Oc3ccc(NC(=O)Nc4ccc(C(F)(F)F)cc4)cc3CC(=O)N([C@H](C)CO)C[C@H]2C)cc1,-1,-35,18
CC(C)=CCC1C(=O)C(=O)c2ccccc2C1=O (configuration not stated),.,-19,28
OC1(/C=C/CN2CCCCC2)CCCCC1,0,12,-2
Cc1noc(C)c1S(=O)(=O)Nc1ccc2c(c1)C(=O)N([C@@H](C)CO)C[C@H](C)[C@@H](CN(C)Cc1ccc(Cl)c(Cl)c1)O2,-3,42,-4
COc1ccc(N=Cc2c(O)ccc3oc4c(c23)CCCC4)cc1,0,0,99*
O=[N+]([O-])c1nn(-c2ccc(Cl)cc2)n(O)c1=NCc1ccccn1,-8,.,112*
C[C@@H]1CN([C@@H](C)CO)C(=O)c2cccc(NC(=O)Nc3ccccc3)c2O[C@H]1CN(C)Cc1ccc(Cl)c(Cl)c1,.,9,102*
COc1ccc(S(=O)(=O)Nc2ccc3c(c2)CC(=O)N([C@@H](C)CO)C[C@H](C)[C@@H](CN(C)Cc2ccc(Oc4ccccc4)cc2)O3)cc1,-1,18,64
CCOC(=O)c1ccc(N=Cc2ccc(Cl)cc2)cc1,-13,-33,13
Cc1cc(=O)oc2cc(OC3OC(CO)C(O)C(O)C3O)ccc12 (configuration not stated),1,-23,-13
CC(=O)Oc1c(I)c(=O)n(C)c2ccccc12,-12,23,121*
O=C(O)c1cc(F)cc(C(F)(F)F)c1,3,-1,12
C[C@H]1CN([C@@H](C)CO)C(=O)c2cccc(NC(=O)c3ccc(-c4nccs4)cc3)c2O[C@@H]1CN(C)S(=O)(=O)c1ccccc1,.,21,26
C[C@H]1CN([C@@H](C)CO)C(=O)c2cccc(NC(=O)Nc3ccc(C(F)(F)F)cc3)c2O[C@@H]1CN(C)Cc1ccc2c(c1)OCO2,-5,-9,109*
O=C(/C=C/CCc1ccccc1)CCc1ccccc1,-3,-3,121*
C[C@@H]1CN([C@H](C)CO)C(=O)c2cc(NS(=O)(=O)c3ccccc3)ccc2O[C@H]1CN(C)Cc1ccc(Oc2ccccc2)cc1,.,42,73
COc1ccc(NC(=O)N(C)C[C@H]2Oc3c(NC(=O)Nc4ccc(C(F)(F)F)cc4)cccc3C(=O)N([C@H](C)CO)C[C@@H]2C)cc1,-5,-4,103*
COCCCN=C1NS(=O)(=O)c2ccccc21,.,.,-2
C[C@]12CCC3C(CC[C@@H]4C[C@H](O)CC[C@]34C)C1CC[C@]2(O)C(=O)CO (some centres not stated),-1,-10,17
Cc1cc(OCC(=O)Nc2ccc3oc(-c4ccncc4)nc3c2)cc(C)c1Cl,-6,.,15
O=C(CSc1nnc(-c2ccc(Cl)cc2)n1-c1ccc(F)cc1)N1CCOCC1,3,.,10
